# Assay results from PubChem BioAssay (EPA / NIEHS).
# Several values for one entry are separate records, joined by “and”; a condition that tells them apart may be missing. Identical values can stand only once. Records with an inconclusive call do not appear. The source holds several records for some structures; these can differ, active in one and inactive in another. Activity calls are given as the source filed them. How the source made its calls: active means hit-call score of the fitted dose curve at least 0.9, where 1 is the maximum; inconclusive means response in the unintended direction; inactive means score below 0.9.
# Target: Cellular tumor antigen p53 (Homo sapiens) (UniProt P04637)
# Sequence (P04637 whole entry, looked up): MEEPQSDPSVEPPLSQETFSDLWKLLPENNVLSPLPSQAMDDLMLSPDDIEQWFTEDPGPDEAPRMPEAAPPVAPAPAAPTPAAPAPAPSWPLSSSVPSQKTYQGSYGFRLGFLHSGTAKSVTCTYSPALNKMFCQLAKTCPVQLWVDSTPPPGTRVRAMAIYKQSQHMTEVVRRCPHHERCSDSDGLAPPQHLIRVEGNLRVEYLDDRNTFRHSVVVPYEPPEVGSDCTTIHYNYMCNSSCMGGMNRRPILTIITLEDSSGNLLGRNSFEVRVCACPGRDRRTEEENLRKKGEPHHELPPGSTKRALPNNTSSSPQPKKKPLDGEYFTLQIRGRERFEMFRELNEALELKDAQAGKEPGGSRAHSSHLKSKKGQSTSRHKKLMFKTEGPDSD
# Test: TOX21_p53_BLA_p2_ratio: Tox21 HCT-116 p53 Agonism Beta-lactamase Assay, Ratio, Phase 2 (AID 2283592)
# Description: TOX21_p53_BLA_p2 is a cell-based, single-readout assay that uses HCT116, a human intestinal cell line, […] in a 1536-well plate.TOX21_p53_BLA_p2_ratio is an assay readout measuring reporter gene via receptor activity and designed using inducible reporter (beta lactamase induction) detected with GAL4 b-lactamase reporter gene. The signal is derived from the ratio of cleaved (ch2) to uncleaved (ch1) reporter gene substrate used as the measure of target activity.Data from the assay component TOX21_p53_BLA_p2_ratio was analyzed into 1 assay endpoint. This assay endpoint, TOX21_p53_BLA_p2_ratio, was analyzed in the positive analysis fitting direction relative to DMSO as the negative control and baseline of activity. Using a type of inducible reporter, gain-of-signal activity can be used to understand changes in the reporter gene as they relate to the gene TP53. Furthermore, this assay endpoint can be referred to as a primary readout, because this assay has produced multiple assay endpoints and this ratio serves a reporter gene function to understand target activity. To generalize the intended target to other relatable targets, this assay endpoint is annotated to the DNA binding intended target family, where the subfamily is tumor suppressor.
# Thawing Method: Place 14 mL of pre-warmed thaw medium into a 15 mL of conical tub. Remove the vial of cells to be thawed from liquid nitrogen and thaw rapidly by placing at 37C in a water bath with gentle agitation for 1-2 minutes. Decontaminate the vial by wiping with 70% ethanol before opening in a biological safety cabinet. Transfer the vial contents drop-wise into 14 mL of thaw medium in a sterile 15-mL conical tub. Centrifuge cells at 900 rpm for 4 minutes and resuspend in thaw medium. Transfer contents to the T75 tissue culture flask containing Thaw Medium and place flask in a humidified 37C/5% CO2 incubator. Switch to growth medium at first passage.Propagation Method: Aspirate medium, rinse once in DPBS, add 0.25% Trypsin/EDTA and swirl to coat the cell evenly. Add an equal volume of Growth Medium to inactivate Trypsin after 2-3 minutes incubation at 37C. Centrifuge cells at 900 rpm for 4 minutes and resuspend in growth medium. Cell should be passage or fed at least twice a week.Assay Protocol: Harvest cells from culture in growth medium and resuspend in assay medium. 2.2 Dispense 4000 cells/5 uL/well into 1536-well black/clear bottom plates using a Multidrop dispenser. After the cells were incubated at 37C for 5 hours, 23 nL of compounds dissolved in DMSO were transferred to the assay plate by a PinTool resulting in a 217-fold dilution. Incubate the plates for 16 hours at 37C, 5% CO2. Add 1 uL of 6X LiveBLAzer FRET B/G (CCF4-AM) Substrate Mixture to each well using a BioRAPTR dispenser and incubate the plates at room temperature for 2 hours. Measure fluorescence intensity at 460 and 530 nm emission and 405 nm excitation by an Envision detector. Data is expressed as the ratio of 460nm/530nm emissions. Add 4 uL of Cell-titer Glo to each well using BioRAPTR and incubate the plates at room temperature for 2 hours. Measure fluorescence intensity by a VewLux plate reader.
Structure (SMILES),AC50,outcome
O=C(Nc1ccc([N+](=O)[O-])cc1Cl)c1cc(Cl)ccc1O,234 nM (active) and 140 nM (active),–
C[C@]12C[C@H](O)[C@H]3[C@@H](CCC4=CC(=O)CC[C@@]43C)[C@@H]1CC[C@@H]2C(=O)CO,–,inactive
N[C@@H](Cc1cc(I)c(Oc2ccc(O)c(I)c2)c(I)c1)C(=O)O,33.6 µM (active),inactive
CCNc1nc(N)nc(Cl)n1,–,inactive
CC1(C)C(C=C(Cl)Cl)C1C(=O)OCc1cccc(Oc2ccccc2)c1 (stereo not given),–,inactive
CCCN(CCC)C(=O)SCC,–,inactive
CCCCC(CC)CN1C(=O)C2C3C=CC(C3)C2C1=O (stereo not given),–,inactive
O=C(c1ccc(O)cc1O)c1ccc(O)cc1O,73.1 µM (active),inactive
O=C(O)C1(C(=O)Nc2ccc(Cl)cc2Cl)CC1,18.6 µM (active),–
CCOC(=O)COc1cc(-n2ncc(C(F)(F)F)c(C)c2=O)c(F)cc1Cl,–,inactive
CN(C)C(=O)Nc1ccc(Cl)c(Cl)c1,–,inactive
CCCCC(CC)COC(=O)c1ccccc1C(=O)O (stereo not given),–,inactive
C#CCOC(=O)[C@@H](C)Oc1ccc(Oc2ncc(Cl)cc2F)cc1,–,inactive
CCCN(CCC)c1c([N+](=O)[O-])cc(C(F)(F)F)c(N)c1[N+](=O)[O-],37.8 µM (active),–
CC(=O)[C@H]1CC[C@H]2[C@@H]3CCC4=CC(=O)CC[C@]4(C)[C@H]3CC[C@]12C,–,inactive
COCCO,–,inactive
CCC(C)OC(=O)N1CCCCC1CCO (stereo not given),–,inactive
CCOC(=O)c1ccc(O)cc1,–,inactive

Structure (SMILES),AC50,outcome
CC(C)(C)[C@@H](O)[C@@H](Cc1ccc(Cl)cc1)n1cncn1,–,inactive
C#C[C@]1(O)CC[C@H]2[C@@H]3CCC4=CC(=O)CC[C@@H]4[C@H]3CC[C@@]21CC,–,inactive
CC(C)(c1ccc(O)cc1)c1ccc(O)cc1,85.6 µM (active),inactive
CC(=O)S[C@@H]1CC2=CC(=O)CC[C@]2(C)[C@H]2CC[C@@]3(C)[C@@H](CC[C@@]34CCC(=O)O4)[C@H]12,15.8 µM (active),inactive
OB(O)O,–,inactive
CCCCCCC(C)OC(=O)COc1nc(F)c(Cl)c(N)c1Cl (stereo not given),82.3 µM (active),–
CCOC(=O)C(C)Oc1ccc(Oc2nc3ccc(Cl)cc3o2)cc1 (stereo not given),–,inactive
CC(C)CCCCCCc1ccc(O)cc1,–,inactive
COC(=O)CSc1cc(N=c2sc(=O)n3n2CCCC3)c(F)cc1Cl,–,inactive
c1ccc(Nc2ccccc2)cc1,–,inactive
CCCOC(=O)NCCCN(C)C,–,inactive
COc1nc(C)nc(NC(=O)NS(=O)(=O)c2ccccc2OCCCl)n1,–,inactive
CSC(=O)c1cccc2nnsc12,–,inactive
Cc1nn(C)c(Oc2ccccc2)c1C=NOCc1ccc(C(=O)OC(C)(C)C)cc1,0.0043 µM (active),–
CCOC(=O)NCCOc1ccc(Oc2ccccc2)cc1,38.1 µM (active),–
CCN(Cc1c(F)cccc1Cl)c1c([N+](=O)[O-])cc(C(F)(F)F)cc1[N+](=O)[O-],–,inactive
COC(=O)c1ccc(I)cc1S(=O)(=O)NC(=O)Nc1nc(C)nc(OC)n1,–,inactive
Oc1ccc(C(c2ccc(O)cc2)C(Cl)(Cl)Cl)cc1,72.9 µM (active) and 69.1 µM (active),–
